The subject of the first assay is Plasmodium falciparum. Kind of assay: GSK_TCMDC: Inhibition of Plasmodium falciparum 3D7 in whole red blood cells, using parasite LDH activity as an index of growth. Test compounds present at 2uM. It counts as functional.
Regarding `c1ccc(C2=NN=C(c3ccccn3)C3C4CC(C23)C2C3CC(c5ccccc53)C42)nc1` (stereo not drawn), the Inhibition (as a rule, how much of the control response was suppressed) is recorded as 98%.

`CC(C)CCC[C@@H]([C@@H](CC1CCCCC1)C(=O)N[C@@H](CCCCNC(=O)OCc1ccccc1)C(=O)Nc1nccs1)N(O)C=O`: the Inhibition was 98%.

In turn, `Cc1cccc2sc(N(CCCn3ccnc3)C(=O)C=Cc3cccs3)nc12.Cl` showed an Inhibition of 91%.

For a further assay, the system named is Plasmodium falciparum. Kind of assay: GSK_TCMDC: Inhibition of Plasmodium falciparum Dd2 in whole red blood cells, using parasite LDH activity as an index of growth. Test compounds present at 2uM. It counts as functional.
For `O=C(O)C(F)(F)F.c1ccc(CN2CCC(NCc3ccc(-c4ccc(CNC5CCCC5)cc4)cc3)CC2)cc1`, the Inhibition was determined as 98%. As for `Nc1ncc(-c2ccccc2)cc1/C=C/c1cccnc1`, the Inhibition turned out to be 9%. The same measure, in the same setting: the value for `O=C(/C=C/c1ccc(Cl)c(Cl)c1)NCCCCCN1CCC(NS(=O)(=O)c2cc(Cl)cc(Cl)c2)CC1` was 5%. `COc1ccc(C(=O)N2CCN(c3ccc([N+](=O)[O-])c(NC4CC4)c3)CC2)cc1Br`: the Inhibition is recorded as 68%. `CC(CN1CCN(C)CC1)C(=O)Nc1ccc(-c2ccc(-c3nc4cc(F)ccc4[nH]3)cc2)cc1` (stereo not drawn) had an Inhibition of 87%. On the same count and under the same terms, the same measure for `Br.Cc1ccc(OCCCON2C(=N)N=C(N)NC2(C)C)cc1C`: 94%; for `C=CCOc1ccc2ccccc2c1CNCCCCCCNCc1c(OCC=C)ccc2ccccc12.CS(=O)(=O)O`: 98%. On to `Nc1ncc(-c2ccc(NC(=O)Nc3cc(C(F)(F)F)ccc3F)cc2)c(N)n1.O=C(O)C(F)(F)F`, for which the Inhibition stood at 21%.

As to `Cl.NC1CCN(Cc2cccc(-c3ccc(-c4nc5cc(C(F)(F)F)ccc5[nH]4)cc3)c2)C1` (stereo not drawn), the Inhibition is 97%. The same measure, in the same setting: the same measure for `O=C(NC1CC1)c1ccc(Nc2nccc(-c3c(-c4cccc(NC(=O)c5c(F)cccc5F)c4)nn4ccccc34)n2)cc1`: 96%; for `CC(C)CCN1CCC(Oc2ccc(NC(=O)c3cccs3)cc2Cl)C1.O=C(O)C(F)(F)F` (stereo not drawn): 93%. On the same count and under the same terms, the value for `Cn1nc(-c2ccc(CNC3CCc4ccccc43)cc2)c2cnc(NCCCN3CCCC3)nc21` (stereo not drawn) was 22%; that for `Cl.N#Cc1ccc2c(c1)CCN(CCC1CCC(Nc3ncnc4ccccc34)CC1)C2` (stereo not drawn) was 96%. On the same count and under the same terms, the value for `CC(CN1CCN(C)CC1)C(=O)Nc1cccc(-c2ccc(-c3nc4ccccc4[nH]3)s2)c1` (stereo not drawn) was 59%. The molecule `CC(=O)N(C)c1ccc(C(=O)Nc2cccc(-c3cccc(-c4nc5cccc(C)c5[nH]4)c3)c2)cc1` yielded an Inhibition of 30%. Still for that read-out and setting: the same measure for `O=C(O)C(F)(F)F.O=[N+]([O-])c1cccc(CNCC2CCN(CC3CCCCC3)CC2)c1`: 14%; for `CS(=O)(=O)CCNCc1nc(-c2ccc3c(=O)[nH]cnc3c2)cs1`: 96%. Molecule `Cc1[nH]c(C)c(-c2ccc(Oc3cccc(Cl)c3)cc2)c(=O)c1Cl` yielded an Inhibition of 97%.

On to `CC(C)(CNC(=O)[C@H]1CCCN1)c1nc(-c2ccc(Cl)c(O)c2)c(-c2ccncc2)[nH]1.Cl`, for which the Inhibition is given as 95%. The same measure, in the same setting: the same measure for `CS(=O)(=O)N(c1ccccc1)c1cc(C(=O)N[C@@H](Cc2ccccc2)[C@H](O)CNC2CC2)cc(N2CCCC2=O)c1`: 98%; for `C=CCOC(=O)N1CCC(CNCc2cccc(-c3cccc(-c4nc5cccc(C)c5[nH]4)c3)c2)C1.O=C(O)C(F)(F)F` (stereo not drawn): 69%.

On to `O=C1OC2(CCN(C(=O)c3ccc(-n4cnnn4)cc3)CC2)CN1Cc1ccc(Cl)c(Cl)c1`, for which the Inhibition is on record as 70%. The same measure, in the same setting: the same measure for `CC(=O)Nc1ccc(C(=O)Nc2cccc(-c3cccc(-c4nc5cccc(C)c5[nH]4)c3)c2)cn1`: 100%; for `CN(C(=O)Nc1ccc(F)cc1)C1CCN(CCCCCNC(=O)/C=C/c2ccc(Cl)c(Cl)c2)CC1`: 0%.

`O=c1cc(NCCCCNCc2cccc(Cl)c2)[nH]c2ccccc12`: the Inhibition is 41%. Molecule `Cc1cc(OCC2CCN(c3ncc(C(=O)Nc4ccccc4)cc3Cl)CC2)ccc1F` showed an Inhibition of 87%. The same measure, in the same setting: the same measure for `Cc1cc(N/N=C/c2ccccc2[N+](=O)[O-])c2ccccc2n1`: 100%; for `Cc1ccoc1C(=O)Nc1cccc(-c2cccc(-c3nc4ccccc4[nH]3)c2)c1`: 20%; for `Cc1ccc(C)c(Sc2ccc(NC(=O)CN3CCN(C(=O)c4ccco4)CC3)cc2)c1`: 93%. The same measure, in the same setting: the same measure for `COc1c(C2CCN(CCCCNC(=O)c3noc(-c4ccc(C#N)cc4)n3)CC2)ccc2c1CCCC2`: 0%. `O=[N+]([O-])c1ccc2c(-c3ccccc3)c(-c3ccccc3)n(O)c2c1` displayed an Inhibition of 11%. The same measure, in the same setting: the value for `COc1ccc(NC(=O)c2c(NC(=O)c3cccs3)sc3c2CCCC3)cc1` was 4%.

`Br.CN(CCON1C(=N)N=C(N)NC1(C)C)c1ccccc1` displayed an Inhibition of 93%.

As to `COc1ccc(CN2CCC(CNC(C)c3cccc4ccccc34)CC2)cc1.O=C(O)C(F)(F)F` (stereo not drawn), the Inhibition was determined as 26%.

In the case of `CCNc1cc(C(=O)N[C@@H](Cc2ccoc2)[C@H](O)CNC(C)CCCC(C)C)cc(N2CCCCS2(=O)=O)c1.Cl` (stereo partly drawn), the Inhibition came to 68%. On the same count and under the same terms, the value for `CN1N=C2c3ccccc3CCC2C1c1ccc(C#N)cc1` (stereo not drawn) was 85%; that for `Clc1cccc(Cl)c1CCNCC1CCN(CC2CCCCC2)CC1.O=C(O)C(F)(F)F` was 94%.

Consider `c1ccc(C2=NN=C(c3ccccn3)C3C4CC(C23)C2C3CC(c5ccccc53)C42)nc1` (stereo not drawn), for which the Inhibition came to 77%. The same measure, in the same setting: the same measure for `CC(C)CCC[C@@H]([C@@H](CC1CCCCC1)C(=O)N[C@@H](CCCCNC(=O)OCc1ccccc1)C(=O)Nc1nccs1)N(O)C=O`: 90%. The same measure, in the same setting: the value for `Cc1cccc2sc(N(CCCn3ccnc3)C(=O)C=Cc3cccs3)nc12.Cl` was 9%.

The record behind these values is ChEMBL document CHEMBL1157539, “Thousands of chemical starting points for antimalarial lead identification” (Nature, 2010).
